From article PMC4336329 (PLoS ONE, 2015)
The whole screen tested about 310,000 compounds, of which about 14,000 (4.5%) showed an effect of 50% or more. The effect is printed as a negative number. Many of the other results were omitted from the sample, so strong results are more common in it than they were.

Each molecule was assayed against human ether-à-go-go-related gene (hERG) potassium channel (human, UniProt Q12809) (assay: primary screen, population patch clamp on CHO cells stably expressing hERG; higher = less effect of the substance).
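Further: peak tail current of the secondary pulse compared with the same well before compound.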

human ether-à-go-go-related gene (hERG) potassium channel, sequence (Q12809 whole entry, looked up): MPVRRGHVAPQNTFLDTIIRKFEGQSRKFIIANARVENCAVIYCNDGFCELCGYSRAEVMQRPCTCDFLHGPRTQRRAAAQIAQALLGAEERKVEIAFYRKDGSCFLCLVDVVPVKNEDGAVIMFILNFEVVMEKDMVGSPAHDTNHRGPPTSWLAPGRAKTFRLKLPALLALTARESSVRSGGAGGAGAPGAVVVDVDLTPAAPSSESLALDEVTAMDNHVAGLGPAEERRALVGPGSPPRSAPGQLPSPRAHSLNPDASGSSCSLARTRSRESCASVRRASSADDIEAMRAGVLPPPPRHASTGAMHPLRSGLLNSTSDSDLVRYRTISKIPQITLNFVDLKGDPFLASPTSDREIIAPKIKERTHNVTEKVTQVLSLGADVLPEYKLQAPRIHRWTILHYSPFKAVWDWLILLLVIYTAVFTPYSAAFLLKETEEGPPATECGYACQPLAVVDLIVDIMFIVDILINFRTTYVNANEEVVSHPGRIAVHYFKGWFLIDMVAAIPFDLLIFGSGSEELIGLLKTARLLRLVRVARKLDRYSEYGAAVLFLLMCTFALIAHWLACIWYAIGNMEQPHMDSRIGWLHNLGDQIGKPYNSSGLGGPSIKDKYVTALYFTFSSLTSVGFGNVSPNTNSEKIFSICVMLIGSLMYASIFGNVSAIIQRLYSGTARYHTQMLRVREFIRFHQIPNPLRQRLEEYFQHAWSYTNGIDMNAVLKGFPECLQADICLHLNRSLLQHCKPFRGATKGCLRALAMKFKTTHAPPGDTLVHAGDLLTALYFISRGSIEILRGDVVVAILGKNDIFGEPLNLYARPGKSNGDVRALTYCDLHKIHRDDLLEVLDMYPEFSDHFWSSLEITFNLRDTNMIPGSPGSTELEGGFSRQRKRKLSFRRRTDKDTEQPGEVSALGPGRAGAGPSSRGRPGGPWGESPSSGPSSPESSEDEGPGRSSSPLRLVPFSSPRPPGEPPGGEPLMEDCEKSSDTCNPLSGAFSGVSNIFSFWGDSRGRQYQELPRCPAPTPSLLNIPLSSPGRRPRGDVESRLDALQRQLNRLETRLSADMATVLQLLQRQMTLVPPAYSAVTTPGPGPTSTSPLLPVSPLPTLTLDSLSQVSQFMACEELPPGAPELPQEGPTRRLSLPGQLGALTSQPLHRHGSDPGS

Row | Compound | hERG current change (%, negative = inhibition) at 10uM
1 | CCN(CC)C(=O)c1ccc(NC(=O)Cn2nc(C)c3ccccc3c2=O)cc1 | -10.3%
2 | O=C(OCC(=O)N1N=C(c2ccc(Cl)cc2)CC1c1ccco1)c1ccco1 (stereo not drawn) | 27.4%
3 | O=C(CCNS(=O)(=O)c1ccc(Cl)cc1)N1CCOCC1 | 22.4%
4 | OC(CNCC1CCCCC1)COc1ccccc1 (stereo not drawn) | -0.428%
5 | COc1ccc(C(C)(C)C)cc1NC(=O)COC(=O)c1nc2nccc(C)n2n1 | 3.17%
6 | COc1ccc(C2C3CCCCC3(O)CCN2C(=O)c2cccs2)cc1 (stereo not drawn) | 5.52%
7 | O=C(CN(C1CCCCC1)S(=O)(=O)c1ccc(Cl)cc1)N1CCOCC1 | -59.5%
8 | CCCN1CCN(C(=O)C2CCCN(c3ncnc4c3nc3n4CCCCC3)C2)CC1 (stereo not drawn) | -1.04%
9 | O=C(C1CCCN(S(=O)(=O)c2ccc(F)cc2)C1)N(Cc1cccs1)C1CC1 (stereo not drawn) | -78.2%
10 | COc1ccc(C(c2nnnn2Cc2ccccc2)N2CCN(c3ccccc3)CC2)cc1.Cl (stereo not drawn) | -6.94%
11 | Clc1ccc(C(c2nnnn2C2CCCC2)N2CCN(Cc3ccncc3)CC2)cc1 (stereo not drawn) | -71.7%
12 | COc1ccc(NC(=O)CSc2nc(=O)n(CCN(C)C)c3c2CCCC3)cc1OC | -11.5%
13 | O=C(NCc1ccccc1Cl)c1ccc2c(c1)SC1=NS(=O)(=O)CCN12 | -7.44%
14 | CC(C)[C@H](NC(=O)c1cc2cc(Cl)ccc2n1C)C(=O)N[C@@H](C(=O)O)c1ccccc1 | 15.9%
15 | O=C(CCS(=O)(=O)Cc1ccccc1)N1CCN(Cc2ccccc2)CC1 | -22.1%
16 | CCn1c(=S)sc2c(=O)n(-c3ccccc3)c(SC)nc21 | -11.2%
17 | Nc1nc(Cn2nnc(-c3ccccc3F)n2)nc(N2CCOCC2)n1 | -73.4%
18 | O=C(Cc1csc(NC(=O)Nc2ccc(Cl)cc2)n1)NCc1cccnc1 | -50.8%
19 | CC(C)Cn1c(=O)c2ccccc2n2c(CCC(=O)NC3CCN(Cc4ccccc4)CC3)nnc12 | -39.4%
20 | COc1ccc2c(c1)sc(N)[n+]2Cc1cc(C)cc2cccnc12.[Br-] | -74%
21 | COc1cc2c(cc1NC(=O)CSc1nc3ccc(C)cc3[nH]1)oc1ccccc12 | 7.65%
22 | CCN1CCN(C(c2ccccc2)c2nnnn2Cc2ccccc2)CC1.Cl (stereo not drawn) | -27.4%

Row | Compound | hERG current change (%, negative = inhibition) at 10uM
23 | Cc1c(CC(=O)NCC(=O)NCC(=O)O)c(=O)oc2cc3c(cc12)CCC(C)(C)O3 | 12.5%
24 | CCOC(=O)C1(CCOc2ccccc2)CCN(CC=C(C)C)CC1 | -50.2%
25 | Cc1ccc(C(=O)OCC(=O)Nc2ncc(Cl)cc2Cl)cc1NC(=O)c1ccco1 | -48.7%
26 | Nc1nc(CSCCO)nc(Nc2ccc(F)cc2)n1 | 16.1%
27 | CCN(CC)C(=N)/C(C#N)=N/Nc1ccccc1 | -15.7%
28 | C/C(=N\NC(=O)CCC(=O)Nc1ccc(C)c(C)c1)C1CC1 | 10.7%
29 | CCOC(=O)/C(C#N)=C/Nc1ccccc1OC | 0.538%
30 | CCNC(=O)N1CCC(c2nc3ccccc3s2)CC1 | 10.3%
31 | CC(C)(C)c1ccc(/C=N/Nc2nncn2N)cc1 | -21.5%
32 | COc1cccc(/C=C/c2ccc3cccc(O)c3n2)c1 | 14.8%
33 | CCCn1c2ccccc2c2cc(C(=O)O)ccc21 | 6.24%
34 | CN1CCN(Cc2cn(C)c3ccccc23)CC1CCO (stereo not drawn) | 25.5%
35 | Cc1cc(NC(=O)CSCC(=O)Nc2ccccc2Oc2ccccc2)no1 | -8.79%
36 | Cc1nc(NCCc2ccc(S(N)(=O)=O)cc2)c2c3c(sc2n1)CCC3 | 8.64%
37 | Cc1ccc(S(=O)(=O)N(C)Cc2nc(-c3ccncc3)no2)cc1 | -19.5%
38 | CCN(CC(=O)Nc1ccccc1OC)C(=O)c1ccc(NS(=O)(=O)c2ccc(C(C)=O)cc2)cc1 | 0.13%
39 | CCOc1ccc2ccccc2c1/C=N\NC(=O)OC | 12.7%
40 | N=c1c(C(=O)NC2CCCC2)cc2c(=O)n3ccccc3nc2n1C1CCCC1 | -82.2%
41 | CCNc1cc2n(c(=O)n1)CCc1cc(OC)c(OC)cc1-2 | -19.5%
42 | COc1ccc(C2=NOC(Cn3nc(C(=O)NCc4ccc5c(c4)OCO5)cc3-c3ccccc3)C2)cc1 (stereo not drawn) | -17.4%
43 | CCCC(C)C1(CC)C(=O)NC(=O)N=C1N (stereo not drawn) | -76.5%
44 | Cc1cc(=O)oc2cc(OCC(=O)OC(C)C(=O)NC3CCCC3)ccc12 (stereo not drawn) | 2.63%

Row | Compound | hERG current change (%, negative = inhibition) at 10uM
45 | O=C1CN(C(=O)c2ccc(Br)o2)C(c2ccccc2)c2cc(F)ccc2N1 (stereo not drawn) | -45.3%
46 | COc1ccc(CN2CCSCC2)c(OC)c1C | 13.5%
47 | O=C1CC2(CCCC2)Oc2ccc(F)cc21 | -8.58%
48 | CSc1ccc(-c2nc(CN3CCCCC3c3cccnc3)c(C)o2)cc1 (stereo not drawn) | -19.8%
49 | Cc1cc(C)c2c(c1)c(C)cc1nnc(SCC(=O)NCc3ccco3)n12 | -8.05%
50 | COC(=O)c1sccc1NC(=S)N1CCCC(C)C1 (stereo not drawn) | 14.6%
51 | Cc1nnc(NC(=O)C2CCCN(S(=O)(=O)Cc3ccccc3)C2)s1 (stereo not drawn) | -2.64%
52 | COCCN=C1Sc2nc3ccc(C)cc3cc2CN1Cc1cccs1 | -11.1%
53 | COC(=O)CNC(=O)CSc1nnc(-c2ccc(OC)cc2)n1CC(C)C | 4.97%
54 | COC(=O)C(=O)/C=C(\O)c1c(C)cc(C)cc1C | 14.9%
55 | COc1ccc(NS(=O)(=O)c2cccc(C(=O)NNC(=O)c3ccccc3OC)c2)cc1 | -16.4%
56 | C=CCc1cccc(CNc2nc3ccccc3n2CCN2CCOCC2)c1O | -6.61%
57 | O=C1NC(c2ccccc2)=NC1(NS(=O)(=O)c1ccccc1)C(F)(F)F (stereo not drawn) | -3.5%
58 | COc1ccccc1CC(=O)NC1CCN(Cc2ccccc2)CC1 | 1.52%
59 | O=C(NCCc1ccccc1)c1cc(-c2ccccc2)c(N2CCOCC2)s1 | 3.07%
60 | O=C1CC2(CCN(C(=O)C3CC(=O)N(c4ccc(F)cc4)C3)CC2)Oc2ccccc21 (stereo not drawn) | -78.7%
61 | O=C1N(Cc2cccc(Cl)c2)C[C@@H]2C[C@@H](c3cccn3-c3nccs3)N3CCC[C@@]123 | -68%
62 | CC(=O)Nc1ccc(S(=O)(=O)NCCC(=O)Nc2cc(C)ccn2)cc1 | 7.68%
63 | Cc1nc2c3cc(F)ccc3n(Cc3ccccc3F)c2s1 | -5.77%
64 | COc1ccc(C2=NOC(Cn3nc(C(=O)NCc4ccco4)cc3-c3ccccc3)C2)cc1 (stereo not drawn) | -68.2%
65 | O=C(NCc1ccncc1)C1CCCN(S(=O)(=O)c2ccc(Br)cc2)C1 (stereo not drawn) | -77.5%
66 | COc1ccc(CN(C(=S)Nc2ccccc2)C2CC(=O)N(c3ccc(F)cc3)C2=O)cc1 (stereo not drawn) | 26.5%

Row | Compound | hERG current change (%, negative = inhibition) at 10uM
67 | Cl.Fc1ccc(CN2C3=NCCCN3c3ccccc32)cc1 | -71.2%
68 | Cc1ccc(-n2ncc3c2CC(C)(C)CC3NC(=O)CCN2CCCO2)cc1 (stereo not drawn) | -37.7%
69 | O=[N+]([O-])c1ccccc1S(=O)(=O)NCCc1ccncc1 | 14.9%
70 | O=C(NC1CCCC1)C(=O)N(Cc1cccnc1)C(C(=O)NC1CCCC1)c1ccco1 (stereo not drawn) | 19.6%
71 | N#CC1(NC(=O)COC(=O)c2cc([N+](=O)[O-])ccc2N2CCCC2)CCCCC1 | -29.8%
72 | Br.CC(C)(C)c1ccc(OCC(=O)NN2Cc3ccccc3C2=N)cc1 | -65.5%
73 | CC(C)(C)c1ccc(C(=O)N2CCC(C(=O)NC3CC3)CC2)cc1 | -2.74%
74 | CC(C)(C)n1cnc2cc(NC(=O)c3ccc(Cl)cc3)ccc21 | -59.1%
75 | CCn1c(CCNC(=O)c2ccc(C)cc2)nnc1SCc1ccc(Cl)c(Cl)c1 | -45.7%
76 | CCc1ccc(NC(=O)Nc2ccc3c(c2)N(C)C(=O)CS3)cc1 | 7.64%
77 | Cc1ccc2nc(NCCC(=O)O)nc(-c3ccccc3)c2c1 | 3.76%
78 | COc1ccccc1C(=O)Nc1ccnn1C1CCN(CCCC2CCCC2)CC1 | -85.1%
79 | CCN=C(NCC)SC1CC(=O)N(c2ccc(OC)cc2)C1=O (stereo not drawn) | 0.718%
80 | COc1ccc(-c2csc(N(CCCN3CCOCC3)C(=O)CCl)n2)cc1.Cl | 3.28%
81 | O=C(Cn1[nH]c(=O)c2ccccc2c1=O)N1CC=C(c2ccccc2)CC1 | -4.76%
82 | Cc1cc(Cl)c(S(=O)(=O)NCc2cccnc2)cc1OCC(N)=O | 10.1%
83 | CC(=O)c1ccc(Oc2cc(C)nc(N3CCOCC3)n2)cc1 | -13.3%
84 | COc1ccc(-c2[nH]ncc2CN2CCC(O)(c3ccc(Cl)cc3)CC2)cc1 | -71.8%
85 | Oc1cccc(Nc2nc(N3CCOCC3)nc(N3CCOCC3)n2)c1 | 8.76%
86 | CCN(CC)CCN(C(=O)c1cc2ccccc2cc1OC)c1nc2ccc(OC)cc2s1.Cl | -13.4%
87 | Cc1cc(OC(C)C(=O)N(Cc2ccco2)C2CCS(=O)(=O)C2)cc(C)c1Cl (stereo not drawn) | -1.99%
